From the OligoGym collection come the findings set out here.
Note: reference of the scale not given here.

The first experiment deals with LCN1. Kind of experiment: pooled miR-30 sensor sort-seq; sequence = guide strand. Particulars: shRNA.
Consider TTGGCTTCCAGGTTGCCCCCTT, for which the sensor-assay potency score (higher = more potent) is -0.189.
Same read-out and setting: the value for TTCATCTCAGGGAACTCCCTGT was 0.622; that for TCCTGAATCTCCTCGTCTGAGG was -2.03.
The same measure, in the same setting: then ATCCTGAATCTCCTCGTCTGAG, with -1.24.
The same measure, in the same setting: then TGACACATCCTGAATCTCCTCG, with 1.02; and TTCCAGGGTCGTGAGGGTCATG, with -1.33; and ATTCATCTCAGGGAACTCCCTG, with -0.0672.

In the next experiment the target is LECT2. Described as above. Particulars: shRNA.
As for ATTGATAGCATTCTTGTTTTGA, the sensor-assay potency score (higher = more potent) is -0.317.
Still for that read-out and setting: then ATTATTGATAGCATTCTTGTTT, with -0.52; and ATGTAGAACATTTTGACACAAA, with -1.54.
Still for that read-out and setting: then TCTCATTGGAAGACTTGCCAGC, with -0.403; and TATTCGAACACCATTATTGATA, with -1.28; and TAATGTAGAACATTTTGACACA, with -0.673.
The same measure, in the same setting: then TTTGAGCAGAGTACTGTCCACA, with -0.808; and TTCCAGATATTCGAACACCATT, with -1.45; and TTGTATGCCAGGATAAACTTTC, with -0.895.
TTGACACAAAAACCTCTTCCAG showed a sensor-assay potency score (higher = more potent) of -1.04.
On the same count and under the same terms, the value for TATGCCAGGATAAACTTTCTGC was -0.251; that for TTATTGATAGCATTCTTGTTTT was -1.1.

The target in the next experiment is LEFTY1. The description is as above. Particulars: shRNA.
In turn, TGACCAGCTCCTCCATGTCGGC yielded a sensor-assay potency score (higher = more potent) of -1.7.
With TCATAAGCCAGGAAGCCCGGGG, the sensor-assay potency score (higher = more potent) is -0.504.
On the same count and under the same terms, the value for TTAGGTGAGGTAACTTGTCAGA was -0.87; that for TCTTTGAGCTGCAGCTGCCGCA was -1.36.
Same read-out and setting: the value for TTCTCGGCCCACTTCATCCCCT was -1.23; that for TTACAAAGTCTTTATTATCTGG was -0.428; that for TCCAACGCCAGGAACCTGCCGG was -1.04.
TATCTCCACATGTAAGTGCTTA came in with a sensor-assay potency score (higher = more potent) of -0.789.
Still for that read-out and setting: then TAAACAATGACACATTGGGCTT, with -1.
On the same count and under the same terms, the value for TCCATAGTCCCCAAGGTCCAGG was -1.98; that for TTTGAGCTGCAGCTGCCGCAGC was -0.825; that for TAGTCCCCAAGGTCCAGGGTGT was -1.02.

The target in another experiment is LEKR1. Described as above. Particulars: shRNA.
The sequence TTGCTCTTCAAATTCAACCAAG came in with a sensor-assay potency score (higher = more potent) of -1.09.
Same read-out and setting: then TACTCTTTTCAGTTCATCCGAC, with 0.07.
On the same count and under the same terms, the value for TTGCAATTTTGTTTCTTCCTTA was 0.537; that for TTCTCTACGCACTGTCTCCTGA was -0.0391.
TATACTTTTGGATTACATCTTG: the sensor-assay potency score (higher = more potent) was -0.0779.
The same measure, in the same setting: the value for TTAGATCTCTTGTAGCGCCTGT was 0.858; that for TTGCTTTTCTTTCACAGTCAGC was -1.35.
As for TTTCCTTTGAATTAGATTCTTC, the sensor-assay potency score (higher = more potent) was 0.113.
Same read-out and setting: then TTTAAGAGTGGTCACTTCCTGC, with -0.157.
